Records with an inconclusive call do not appear. Where a call stands in place of a potency, no number is given. Activity calls are given as the source filed them. Calls follow the shape of the dose curve; as a rule, active = well fitted cell-killing curve with a large enough effect; inconclusive = small, poorly fitted or top-dose-only effect; inactive = flat fitted curve, though single readings scatter. Square brackets hold non-standard residues; d marks the D form. Peptide text beside a SMILES is read from it. ξ: configuration not given here. ξL = CC(C)CC(N)C(=O)O
Potency is read from the fitted curve at half-maximal effect.

A short description of this experiment: HEK-293 Cancer Cell Toxicity qHTS against the NCATS CANVASS Library (AID 1347355). Also: nearly all actives have a fitted effect of over 65% in size. The conditions noted are these: HEK-293 viability, CellTiter-Glo luminescence, 72 h; series mostly up to 46.1 µM. From the text: Natural products and their derivatives continue to be wellsprings of nascent therapeutic potential. However, many laboratories have limited resources for biological evaluation, leaving their previously isolated or synthesized compounds largely or completely untested. To address this issue, the Canvass library of natural products was assembled (https://tripod.nih.gov/canvass), in collaboration with academic and industry researchers, for quantitative high-throughput screening (qHTS) across a diverse set of cell-based and biochemical assays. The pure (>85% purity by liquid chromatography/mass spectrometry [LC/MS]) Canvass library of 346 natural products were submitted by 45 academic laboratories and companies around the world. We collected pure natural products to circumvent deconvolution and structure elucidation due to time and resource limitations. The library was formatted into 1536-well plates and evaluated in 50 qHTS (in an 11-pnt concentration series) bioassays with broad scope of disease-relevant mechanisms. The resulting data set from 50 different assays was then systematically analyzed to identify overall trends and specific natural products with interesting biological activities. Reported herein are the results of each individual qHTS and their corresponding assay protocol. National Center for Advancing Translational Sciences (NCATS), Rockville, MD National Institute of Health (NIH), Bethesda, Maryland
Cancer Cell Toxicity COV-362, OV-KATE, OV-SAHO, UWB1.289, UWB1.289-WTBRCA1, HEK-293, HPAF-II, Panc-1005, SW1088, and U-118MG-screen protocol. 1. In a 1536 well, white solid bottom tissue culture plates (Corning 7494), corresponding cells (COV-362, OV-KATE, OV-SAHO, UWB1.289, UWB1.289-WTBRCA1, HEK-293, HPAF-II, Panc-1005, SW1088, or U-118MG) were dispensed in each well at a final concentration of 1000 cells / well (6uL volume) using the Multidrop Combi (Thermo Fisher Scientific) dispenser. 2. The plates were incubated for 4 hours at 37 degrees C/5% CO2/95% Rh. 3. Compounds were pin transferred (~23nL volume) via Wako Pin-tool (Wako Automation, Richmond VA) equipped with a 1536 pin head. The assay plates were treated with compounds in an 11-pnt concentration series with a final concentration range of […] to 85uM. 4. Bortezomib was used as a single dose control (0.5mM column 4, rows 1 - 32) at a final concentration of 1.9uM and as a 16pnt titration (1mM; 1:2 dilution; 16-points; n = 2; column 3, rows 1 - 32) with final concentration range of 0.1nM - 3.8uM. 5. The assay plates were incubated for 72 hours at 37 degrees C/5% CO2/95% Rh. 6. 3uL CellTiter-Glo detection reagent was then added to the plates (columns 2 - 48, rows 1 - 32) and incubated at room temperature for additional 15min. 7. Luminescence signal was acquired via the ViewLux plate reader (PerkinElmer) using a clear filter, 2 second exposure and 2x binning settings.
As for `CCCc1c2c([nH]c(=O)c1C)C(=O)c1[nH]c(=O)c(C)c(CCC)c1C2=O`, the Potency entry was “inactive”.
Next, `C/C(=C\[C@@H](C)CC/C=C/CC/C=C/C(=O)O)[C@@H](O)[C@H](C)C(=O)CCCC1CC(=O)NC(=O)C1`: “inactive”; `CC(C)=CCC[C@]1(C)[C@H]2CC(=O)[C@@]3(CO3)[C@@H]1C2`: “inactive”; `CC[C@@H](C)[C@H]1NC(=O)C(CC(C)C)NC(=O)[C@@H](CC(C)C)NC(=O)[C@H](Cc2c[nH]c3ccccc23)NC(=O)CNC(=O)[C@@H](CC(N)=O)NC1=O` (stereo partly drawn) (cyclo(GW[dL][ξL][dI][dN])): 11.8 µM (active).
Consider `C=C1CCC2C(C)(C(=O)O)CCC(CC/C(C)=C/C(=O)NC(CCC(N)=O)C(=O)O)[C@@]2(C)C1` (stereo not given in full), for which the Potency result was “inactive”.
Next, `CC[C@H]1[C@H](C)[C@H](c2cc(OC)c(OC)cc2OC)[C@@H](C)[C@H](c2cc(OC)c(OC)cc2OC)[C@@]12C=C(OC)C(=O)C=C2OC`: 18.7 µM (active); `O[C@H]1C=C2[C@H]3CN(Cc4cc5c(cc43)OCO5)[C@H]2C[C@@H]1O`: 5.26 µM (active).
Turning to `CC(C)=CC[C@H]1C[C@@]2(CC=C(C)C)C(=O)[C@](CC=C(C)C)(C(=O)C(C(=O)c3ccccc3)=C2O)C1(C)C`, the Potency is 23.5 µM (active).
Under `COc1c(O)cc2c(c1O)C(=O)c1c(coc1C)C2=O` stands “inactive”; under `C=C1[C@@]2(C)CC3C4(C)CCC(O)C(C)(C)C4CCC3(C)[C@]1(C(=O)OC)C(=O)C(C)(O)C2=O` (stereo not given in full), “inactive”; under `C=C1CC[C@@H](Br)C(C)(C)[C@]12CC=C(C)C(=O)C2`, “inactive”.
Under `CC1(C)CC[C@]2(CO)CC[C@]3(C)C(=CCC4[C@@]5(C)CC[C@H](O)C(C)(C)C5CC[C@]43C)C2C1` (stereo not given in full) stands “inactive”; under `COC(=O)[C@@]1(C)CCC[C@]2(C)c3cc(OC)ccc3CC[C@@H]12`, “inactive”; under `COc1cc(O)c(C(=O)[C@@H]2[C@H](CC=C(C)C)C(C)=CC[C@H]2c2ccccc2)c(O)c1`, 20.9 µM (active).
Under `COC(=O)[C@]1([C@H]2CCC(=O)O2)CC(=O)c2c(O)cc(C)cc2O1` stands “inactive”; under `C=CC(C)(C)C(=O)[C@@H](C)[C@@H]1CC[C@@](C)(C=C)O1`, “inactive”.
For `C=CC(CCCCC)C1C(=O)NC(=O)C1C(=O)C1C2C(C)CC(C(=O)O)CC2CC1(O)C(=O)/C=C/C` (stereo not given), the Potency entry was “inactive”.
Next, `CC(=O)c1c(C)cc2c(c1O)C(=O)c1c(O)cc(O)cc1C2=O`: “inactive”; `C=C(C)CC[C@H](Cc1c(O)cc(O)c2c1O[C@H](c1ccc(O)cc1)CC2=O)C(=C)C`: “inactive”.
Under `CO/C=C/C(=O)c1cc2cnc3c(N)cc(=NC(=O)C(C)C)c([nH]1)c23` stands 0.166 µM (active); under `C=C[C@]1(C)CC[C@@H]([C@H](C)C(=O)CC=C(C)C)O1`, “inactive”.
Next, `CC[C@@H]1[C@H](C)[C@H](c2cc(OC)c(OC)cc2OC)[C@@H](C)[C@H](c2cc(OC)c(OC)cc2OC)[C@]12C=C(OC)C(=O)C=C2OC`: 26.4 µM (active); `C[C@H](CCC(O)C(C)(O)CO)[C@@]1(O)CC[C@@]2(C)C3=C(CC[C@@]21C)[C@@]1(C)CCC(OC(=O)CCC(=O)O)C(C)(C)[C@@H]1CC3` (stereo not given in full): “inactive”; `O=c1cc(-c2ccc(O)cc2)oc2cc(O)c([C@@H]3OC(CO)[C@H](O)[C@@H](O)[C@H]3O)c(O)c12` (stereo not given in full): “inactive”.
Turning to `C/C=C(/C)c1c(Cl)c(OC)c(C)c2c1Oc1c(Cl)c(O)c(Cl)c(C)c1C(=O)O2`, the Potency entry was “inactive”.
Next, `CO[C@H]1/C=C/CCCCC(=O)O[C@@H](/C(C)=C/[C@H](C)C(=O)C[C@H](O)CC2CC(=O)NC(=O)C2)[C@@H](C)C1`: 14.8 µM (active); `C/C(=C\[C@@H](C)CC/C=C/CC/C=C/C(=O)O)[C@H](O)[C@H](C)C(=O)CCCC1CC(=O)NC(=O)C1`: “inactive”.
Next, `C/C(=C\[C@H](C)C(=O)/C=C/CC1CC(=O)NC(=O)C1)[C@@H]1OC(=O)CCCC/C=C/[C@H](O)[C@@H](O)[C@@H]1C`: 23.5 µM (active).
Regarding `CCC(=O)N[C@@H](C[C@H](C)C(Cl)(Cl)Cl)C(=O)N1C(=O)C=C(OC)[C@@H]1C[C@H](C)CCl`, the Potency result is “inactive”.
Next, `C[C@]12CC[C@]3(C1)[C@H](CC2=O)C[C@@H](OC(=O)c1ccccc1)[C@H]1[C@](C)(C(=O)O)CCC[C@@]13C`: 13.2 µM (active); `CC(CCC[C@]1(C)C(=O)C=C[C@@]23C[C@]4(C)O[C@@H](C[C@@H]4[C@H]2O)C31)C(=O)O` (stereo not given in full): “inactive”; `CC[C@H]1[C@@H](C)[C@@H](c2cc(OC)c(OC)cc2OC)[C@H](C)[C@@H](c2cc(OC)c(OC)cc2OC)[C@@]12C=C(OC)C(=O)C=C2OC`: 14.8 µM (active).
Under `CC(C)=CCCC(C)(O)[C@H]1CC=C(C)C(O)C1` (stereo not given in full) stands “inactive”; under `C/C=C(/CO)C(=O)O[C@@H]1[C@H](O)[C@@H](C(=O)OC)O[C@@H]2C[C@H]3OC(n4cnc5c(N)ncnc54)[C@H](OC)[C@H]3O[C@@]12O` (stereo not given in full), “inactive”.
Consider `C=C1C[C@]23C=CC(=O)[C@@](C)(CCCC(C)C(=O)N[C@@H](CO)C(=O)O)[C@@H]2C[C@@H]1CC3` (stereo not given in full), for which the Potency result is “inactive”.
Under `C[C@@]12C[C@@H](C[C@@H]3C(=O)O[C@@H](c4ccoc4)[C@H](OC(=O)c4ccccc4)[C@@H]31)OC2=O` stands “inactive”; under `CC[C@@H](c1cc(OC)c(OC)cc1OC)[C@H](C)[C@@H](/C(C)=C/c1cc(OC)c(OC)cc1OC)c1cc(OC)c(OC)cc1OC`, 16.6 µM (active).
Under `[C-]#[N+][C@@]12C(=O)[C@@H]3[C@@H](O[C@@]4(C(=O)N(C)c5cccc1c54)C3(C)C)C(=O)[C@@]2(C)C=C` stands “inactive”.
Next, `COc1c(O)cc(O)c2c(=O)cc(-c3ccccc3)oc12`: “inactive”.
For `C/C=C(/C)c1cc(O)c(C)c2c1Oc1cc(O)cc(C)c1C(=O)O2`, the Potency entry was “inactive”.

The values above are taken from PubChem BioAssay (NCATS).
